Measurements: PubChem BioAssay (Tox21)
Several values for one entry are separate records, joined by “and”; a condition that tells them apart may be missing. Equal values may be shown once. Inconclusive results are not listed. Entries that show only a call come without a potency. Some structures have more than one record in an assay (separate samples or runs), and their calls can disagree. Activity calls are given as the source filed them. Calls come from the whole dose curve; as a rule, active = well fitted curve in the direction sought with a large enough effect in the repeat runs; inconclusive = weak or mixed curves; inactive = no such curve, though single readings can be large; an effect the other way counts as inactive or inconclusive.

Assays:
[1] = Human pregnane X receptor (PXR) small molecule agonists, qHTS cell viability counter screen (AID 1346977); note: nearly all actives have a fitted effect of over 50% in size; note: potency is the fitted concentration of half-maximal effect
How it was run: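 Measures live-cell protease fluorescence (CellTiter-Fluor) in PXR-Luc HepG2 cells treated 24hr with compounds at 37C. Cells had 5hr to attach before pin transfer of DMSO solutions.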

[2] = Caspase-3/7 induction in HepG2 cells by small molecules, qHTS assay (AID 1346978); note: nearly all actives have a fitted effect of over 15% in size; note: potency is the fitted concentration of half-maximal effect
How it was run: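 Wild-type HepG2 cells (2,000/well) were settled 5 h at 37 C, 5% CO2, then exposed to compounds in DMSO for 17 h. Caspase-3/7 activity was read by luminescence 30 min after adding Caspase-Glo 3/7 reagent at room temperature.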

[3] = Caspase-3/7 induction in CHO-K1 cells by small molecules, qHTS assay (AID 1346980); note: nearly all actives have a fitted effect of over 15% in size; note: potency is the fitted concentration of half-maximal effect
How it was run: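 Wild-type cells were seeded at 1,500 per well and settled 5 hr at 37 C, 5% CO2, then exposed to DMSO-dissolved compounds for 17 hr. Caspase-Glo 3/7 reagent was added, and luminescence was read after 30min at room temperature.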

[4] = Caspase-3/7 induction in HepG2 cells by small molecules, qHTS cell viability counter screen (AID 1346981); note: nearly all actives have a fitted effect of over 30% in size; note: potency is the fitted concentration of half-maximal effect
How it was run: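 Viability determined by CellTiter-Fluor fluorescence in HepG2 wells also used for the luminescent Caspase-Glo 3/7 read. Compounds were present for 16 hr at 37 C, 5% CO2 before reagent addition.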

[5] = target: Nuclear receptor subfamily 1 group I member 2 (Homo sapiens) (UniProt O75469); assay: Human pregnane X receptor (PXR) small molecule agonists, qHTS assay (AID 1346982); note: nearly all actives have a fitted effect of over 35% in size; note: potency is the fitted concentration of half-maximal effect
How it was run: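 Compound-induced hPXR transactivation of a CYP3A4 luciferase reporter was scored in HepG2 PXR-Luc cells over 24 hr at 37 C, 5% CO2, by luminescence.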

[6] = target: Cytochrome P450 2D6 (Homo sapiens) (UniProt P10635); assay: Cytochrome P450 Family 2 Subfamily D Member 6 (CYP2D6) small molecule antagonists: luciferase reporter qHTS assay (AID 1671196); note: nearly all actives have a fitted effect of over 50% in size; note: potency is the fitted concentration of half-maximal effect
How it was run: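 Each well received CYP2D6 with its proluciferin substrate and chemical, sat 10 min, then got NADPH regeneration solution for 1 h at room temperature. Luminescence in RLU served as the activity measure.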

[7] = Caspase-3/7 induction in CHO-K1 cells by small molecules, qHTS cell viability counter screen (AID 1346979); note: potency is the fitted concentration of half-maximal effect; nearly all actives have a fitted effect of over 35% in size
How it was run: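 In the same wells as the caspase read, viability of compound-treated wild-type CHO-K1 cells was assessed using CellTiter-Fluor, added after 16hr at 37C and measured by fluorescence following 1hr further incubation.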

[8] = target: Nuclear receptor subfamily 1 group I member 2 (Rattus norvegicus) (UniProt Q9R1A7); assay: Rat pregnane X receptor (rPXR) activation by small molecules, qHTS assay (AID 1346983); conditions: rPXR luciferase reporter cells, One-Glo luminescence, 24 h; max activation: stronger effect = higher value; note: nearly all actives have a fitted effect of over 20% in size
How it was run: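 Cell-based rPXR luciferase reporter assay, 2,000 cells per well, rested 5hr at 37 C before compound addition in DMSO, then 24 hr at 37 C. One-Glo reagent was added and luminescence read after 30 min at room temperature.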

[9] = target: Nuclear receptor subfamily 1 group I member 2 (Homo sapiens) (UniProt O75469); assay: CYP3A4 induction through human pregnane X receptor (PXR) by small molecules, qHTS assay (AID 1346984); note: nearly all actives have a fitted effect of over 40% in size; note: potency is the fitted concentration of half-maximal effect
How it was run: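 Readings come from a luciferase reporter: DPX-2 cells, which are HepG2 cotransfected with PXR and a CYP3A4-promoter construct, were exposed to test compounds for 24 h at 37C before One-Glo detection.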

[10] = target: Nuclear receptor subfamily 1 group I member 2 (Homo sapiens) (UniProt O75469); assay: Human pregnane X receptor (PXR) activation by small molecules, qHTS assay (AID 1346985); note: nearly all actives have a fitted effect of over 40% in size; note: potency is the fitted concentration of half-maximal effect
How it was run: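 DPX-2 cells (HepG2 co-transfected with a PXR response element and a CYP3A4-promoter luciferase construct) were seeded at 2,000 per well, rested 5 hr at 37C, then exposed to DMSO-dissolved compounds for 24 hr. Activation was read as luciferase luminescence.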

Sequence of Nuclear receptor subfamily 1 group I member 2 (Rattus norvegicus) (Q9R1A7 whole entry, looked up): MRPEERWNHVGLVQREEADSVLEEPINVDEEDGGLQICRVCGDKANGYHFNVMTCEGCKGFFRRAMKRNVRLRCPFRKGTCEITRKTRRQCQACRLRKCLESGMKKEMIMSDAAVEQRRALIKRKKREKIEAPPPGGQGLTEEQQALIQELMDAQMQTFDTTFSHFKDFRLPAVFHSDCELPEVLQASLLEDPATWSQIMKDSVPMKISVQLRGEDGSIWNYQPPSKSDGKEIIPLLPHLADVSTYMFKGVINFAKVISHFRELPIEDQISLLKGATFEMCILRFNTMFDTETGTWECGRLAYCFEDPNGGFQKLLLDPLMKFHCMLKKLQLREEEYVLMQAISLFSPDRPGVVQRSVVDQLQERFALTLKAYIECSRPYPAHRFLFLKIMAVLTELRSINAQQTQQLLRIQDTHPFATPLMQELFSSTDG
Sequence of Nuclear receptor subfamily 1 group I member 2 (Homo sapiens) (O75469 whole entry, looked up): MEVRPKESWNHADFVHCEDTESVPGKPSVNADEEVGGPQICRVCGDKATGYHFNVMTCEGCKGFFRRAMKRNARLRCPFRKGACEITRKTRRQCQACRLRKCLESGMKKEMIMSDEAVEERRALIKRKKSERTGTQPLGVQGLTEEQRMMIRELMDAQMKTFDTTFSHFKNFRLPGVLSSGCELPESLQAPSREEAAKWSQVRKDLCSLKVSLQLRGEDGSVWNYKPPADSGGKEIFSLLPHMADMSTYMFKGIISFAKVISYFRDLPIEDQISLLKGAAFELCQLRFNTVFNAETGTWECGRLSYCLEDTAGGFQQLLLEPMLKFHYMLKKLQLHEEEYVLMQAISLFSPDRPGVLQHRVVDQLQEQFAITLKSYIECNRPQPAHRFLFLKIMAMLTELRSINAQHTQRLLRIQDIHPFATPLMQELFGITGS
Sequence of Cytochrome P450 2D6 (Homo sapiens) (P10635 whole entry, looked up): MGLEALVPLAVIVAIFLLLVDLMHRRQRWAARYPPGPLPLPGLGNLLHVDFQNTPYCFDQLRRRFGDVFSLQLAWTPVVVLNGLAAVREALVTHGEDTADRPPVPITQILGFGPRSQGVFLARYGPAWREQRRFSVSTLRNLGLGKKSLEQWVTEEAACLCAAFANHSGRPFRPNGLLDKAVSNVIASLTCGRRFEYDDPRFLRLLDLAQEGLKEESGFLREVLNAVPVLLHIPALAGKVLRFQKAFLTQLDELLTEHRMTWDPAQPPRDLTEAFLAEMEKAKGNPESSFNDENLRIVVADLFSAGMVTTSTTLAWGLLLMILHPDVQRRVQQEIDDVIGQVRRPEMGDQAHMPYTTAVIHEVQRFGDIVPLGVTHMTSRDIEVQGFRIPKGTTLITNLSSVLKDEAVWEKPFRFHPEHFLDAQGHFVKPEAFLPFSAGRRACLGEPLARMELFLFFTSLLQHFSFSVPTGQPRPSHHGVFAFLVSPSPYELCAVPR

SMILES | Potency [1] | Potency [2] | Potency [3] | Potency [4] | Potency [5] | Potency [6] | Potency [7] | max activation [8] | Potency [9] | Potency [10]
Cc1ccc2oc(CN(Cc3ccccc3)C(=O)Nc3c(F)cc(F)cc3F)c(-c3ccc(Cl)cc3)c2c1 | inactive | inactive | inactive | inactive | 3.74 µM (active) | 0.194 µM (active) | – | – | – | –
NC(=O)C1(N2CCCCC2)CCN(CCCN2c3ccccc3CCc3ccc(Cl)cc32)CC1 | 13.3 µM (active) | 33.5 µM (active) | – | – | 1.33 µM (active) | 7.76 µM (active) | 26.6 µM (active) | – | – | –
CC(C)C(C)(C)C(C)(C)C(C)(C)S | inactive | inactive | inactive | – | 27.3 µM (active) | 39.9 µM (active) | – | – | – | –
O=C(OCC(COC(=O)c1ccccc1)(COC(=O)c1ccccc1)COC(=O)c1ccccc1)c1ccccc1 | inactive | inactive | inactive | inactive | inactive | inactive | – | – | – | –
CN1CCN(CCC(=O)N2c3ccccc3Sc3ccc(C(F)(F)F)cc32)CC1 | 26.6 µM (active) | – | inactive | 29.8 µM (active) | inactive | 0.155 µM (active) | 23.7 µM (active) | -0.926% (inactive) | 14.1 µM (active) | 15.8 µM (active)
Cc1cccc(S(=O)(=O)O)c1C | inactive | inactive | inactive | inactive | inactive | inactive | – | – | – | –
Cc1c(C)c2c(c(C)c1O)CCC(C)(COc1ccc(CC3SC(=O)NC3=O)cc1)O2 (stereo not drawn) | inactive | inactive | inactive | inactive | – | inactive | – | -5.73% (inactive) | – | –
CCOC(=O)/C=C(C)/C=C/C=C(C)/C=C/c1c(C)cc(OC)c(C)c1C | inactive | inactive | inactive | inactive | – | – | – | -4.32% (inactive) | inactive | inactive
CSc1cnc(C)cn1 | inactive | inactive | inactive | inactive | inactive | inactive | – | – | – | –
Oc1ccc(C2(c3ccc(O)cc3)CC3CC2C2CCCC32)cc1 (stereo not drawn) | 58.7 µM (active) | – | inactive | 52.3 µM (active) | – | inactive | 46.6 µM (active) | – | – | –
Cc1ccc(O)c(C(C)(C)C)c1 | inactive | 61 µM (active) | inactive | inactive | inactive | inactive | – | – | – | –
CNCc1cc(F)ccc1Oc1ccc(Cl)c(Cl)c1 | 61.1 µM (active) | – | inactive | – | inactive | 1.78 µM (active) | 61.1 µM (active) | – | – | –
CN1CCC(Nc2ncc3ncnc(Nc4ccc(F)c(Cl)c4)c3n2)CC1 | 26.6 µM (active) | inactive | inactive | – | 10.6 µM (active) | 6.92 µM (active) | – | -19.5% (inactive) | – | 28.2 µM (active)
O=C1c2ccccc2Cc2ccccc21 | inactive | inactive | inactive | – | 27.5 µM (active) | inactive | – | – | – | –
CCCCCCCCCCCCCC[P+](CCCC)(CCCC)CCCC (tested in a mixture with another compound) | 12.3 µM (active) | 27.5 µM (active) | inactive | 24.5 µM (active) | 7.74 µM (active) | 0.113 µM (active) | – | – | – | –
CCCCCCCCNC(C)C(O)c1ccc(SC(C)C)cc1 (stereo not drawn) | 13.3 µM (active) | 21.1 µM (active) | – | 29.8 µM (active) | inactive | 1.95 µM (active) | – | – | – | –
CN(C)[C@@H]1C(=O)C(C(N)=O)=C(O)[C@@]2(O)C(=O)C3=C(O)c4c(O)cccc4C[C@H]3C[C@@H]12 | inactive | inactive | inactive | inactive | inactive | inactive | – | – | – | –
CCCCCCCC/C=C/CCCCCCCC1=NCCN1CCO | 68.6 µM (active) | 43.3 µM (active) | – | 54.5 µM (active) | – | 5.03 µM (active) | – | – | – | –
N=C1N=C(N)c2cc3ccccc3cc21 | 15.8 µM (active) | 45.8 µM (active) | – | 19.3 µM (active) | 12.2 µM (active) | 32.6 µM (active) | – | – | – | –
C[C@H](CCC(=O)O)[C@H]1CC[C@H]2[C@@H]3CC[C@@H]4C[C@H](O)CC[C@]4(C)[C@H]3CC[C@]12C | inactive | – | 48.4 µM (active) and 61.1 µM (active) | 60.9 µM (active) | 54.5 µM (active) | inactive and 35.6 µM (active) | 48.4 µM (active) | – | – | –
CCCCCCC[N+](CC)(CC)CCCCc1ccc(Cl)cc1 | inactive | inactive | inactive | – | inactive | 0.219 µM (active) | – | -3.24% (inactive) | inactive | inactive
Cc1cccc2c1cc1ccc3cccc4ccc2c1c34 | inactive | inactive | inactive | – | inactive | inactive | – | – | – | –
CCCCC(CC)COC(=O)c1ccccc1C(=O)O (stereo not drawn) | inactive | inactive | inactive | – | 35 µM (active) | – | – | – | – | –
Nc1cc(C(F)(F)F)ccc1S | inactive | inactive | – | inactive | 13.3 µM (active) | – | – | – | – | –
CCCCCCCCCCCC[N+](C)(C)CCCCCCCCCCCC | 27.3 µM (active) | – | inactive | 27.3 µM (active) | inactive | 20 µM (active) | 17.2 µM (active) | – | – | –
